# Where “and” joins values, the source holds several entries; their conditions need not be identical. Identical values can stand only once. Inconclusive results are not listed. Calls of active or inactive are those of the source. Calls come from the whole dose curve.
# Target: Acetylcholinesterase (Homo sapiens) (UniProt P22303)
# Assay: Acetylcholinesterase (AChE) small molecule antagonists: colormetric cell-based qHTS assay (AID 1347395); note: nearly all actives have a fitted effect of over 30% in size
# Settings: SH-SY5Y cells AChE activity, colorimetric (Ellman); series mostly up to 115 µM; activity, negative = inhibition: at the top concentration
# In short: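 Endogenous AChE of human neuroblastoma SH-SY5Y cells was measured with an Ellman-type DTNB/acetylthiocholine mix. Compound pretreatment lasted 30 min at 37 C; substrate reaction ran 90 min at 37 C.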
# % is set by controls: 0 for no effect and ±100 for the full control effect; potency is the fitted concentration of half-maximal effect.
# Sequence of Acetylcholinesterase (Homo sapiens) (P22303 whole entry, looked up): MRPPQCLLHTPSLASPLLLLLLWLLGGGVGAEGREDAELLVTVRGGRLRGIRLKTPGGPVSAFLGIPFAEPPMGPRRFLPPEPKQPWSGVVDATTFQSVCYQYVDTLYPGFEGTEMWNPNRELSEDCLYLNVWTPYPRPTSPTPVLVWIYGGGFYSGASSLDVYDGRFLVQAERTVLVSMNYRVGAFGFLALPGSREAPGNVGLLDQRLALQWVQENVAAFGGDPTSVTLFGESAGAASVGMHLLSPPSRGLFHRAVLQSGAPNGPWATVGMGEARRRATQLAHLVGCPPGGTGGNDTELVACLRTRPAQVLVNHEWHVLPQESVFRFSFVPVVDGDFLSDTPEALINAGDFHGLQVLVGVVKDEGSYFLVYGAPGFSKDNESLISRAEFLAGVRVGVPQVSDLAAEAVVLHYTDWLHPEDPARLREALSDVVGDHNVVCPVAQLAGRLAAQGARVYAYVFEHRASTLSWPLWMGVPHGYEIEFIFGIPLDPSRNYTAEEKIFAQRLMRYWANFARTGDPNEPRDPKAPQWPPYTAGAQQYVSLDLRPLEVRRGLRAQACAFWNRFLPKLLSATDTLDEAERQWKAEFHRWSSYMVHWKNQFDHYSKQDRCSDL
Compound,"activity, negative = inhibition",Potency
CC(C)c1ccc(O)c(C(C)C)c1,2.96% (inactive),
CC(=O)/C=C/C1=C(C)CCCC1(C)C,,35.6 µM (active)
O=C(Nc1ccc(C(=O)O)c(O)c1)c1ccccc1,2.39% [at 52.9 µM] (inactive),
O=C1c2cccc(O)c2C(=O)c2c(O)cc(CO)cc21,-8.18% (inactive),
COC(=O)OC,,inactive
Cc1cc(C)c(C)c(C)c1,7.31% (inactive),
C=C(c1ccc(C(=O)O)cc1)c1cc2c(cc1C)C(C)(C)CCC2(C)C,,inactive
COc1cc(/C=C/c2ccccc2)oc(=O)c1,3.79% (inactive),
Cc1ccc2c(n1)Oc1ccc(C(C)C(=O)OCC(=O)N(C)C)cc1C2 (stereo unspecified),,15.5 µM (active) and 12.3 µM (active)
CC(CN(CCN(CC(C)OCCO)CC(C)OCCO)CC(C)OCCO)OCCO (stereo unspecified),-4.43% (inactive),
NC(CSCC(=O)O)C(=O)O (stereo unspecified),3.47% [at 52.9 µM] (inactive),
Nc1cccc(O)c1,1.26% (inactive),
C=CCCCCCCCCO,3.6% (inactive),
Nc1nccs1,-0.65% (inactive),
NC(=O)c1cnccn1,,inactive
CCN(CCC#N)c1ccc(N=Nc2ccc([N+](=O)[O-])cc2)cc1,2.87% (inactive),

# Target: Acetylcholinesterase (Homo sapiens) (UniProt P22303)
# Assay: Acetylcholinesterase (AChE) small molecule antagonists: enzyme-based qHTS assay (AID 1347397); note: nearly all actives have a fitted effect of over 55% in size
# Settings: Potency: AChE enzyme activity inhibition; outcome: AChE enzyme activity inhibition; series mostly up to 115 µM; activity change, negative = inhibition: at the top concentration
# In short: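 Human recombinant acetylcholinesterase; substrate acetylthiocholine; thiocholine quantified with DTNB (colorimetric). Compound preincubation 30 min RT; reaction 10 min RT.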
Compound,Potency,"activity change, negative = inhibition"
CCOCCOCCOCCO,inactive,
CCCCCCCCCCCC(=O)OCC(O)CO (stereo unspecified),,2.12% (inactive)
Cc1cccc(C(C)(C)C)c1O,,-0.138% (inactive)
O=C(O)CCNC(=O)c1ccc(N=Nc2ccc(O)c(C(=O)O)c2)cc1,,9.18% [at 53 µM] (inactive)
CCN(CC)CC1CCCCN1CC(=O)N1c2ccccc2C(=O)Nc2cccnc21 (stereo unspecified),,-0.415% [at 53 µM] (inactive)
O=[N+]([O-])c1c(Cl)cc(Cl)cc1Cl,,0.552% (inactive)
CCCC(=O)O[C@]1(C(=O)CO)CC[C@H]2[C@@H]3CCC4=CC(=O)CC[C@]4(C)[C@H]3[C@@H](O)C[C@@]21C,,-0.703% [at 53 µM] (inactive)
c1ccc2cc3c(ccc4ccccc43)cc2c1,inactive,
CCOC(=O)C(O)c1ccccc1 (stereo unspecified),,1.17% [at 53 µM] (inactive)
C=C(C)C(=O)O,inactive,
Cc1c(-c2cccnc2)c2ccccc2n1CCCCC(=O)O,,0.392% (inactive)
Cc1nnc(NS(=O)(=O)c2ccc(N)cc2)s1,inactive,
CCCCCCC(=O)O,inactive,
O=C(O)C1CCC(C(=O)O)CC1 (stereo unspecified),,0.46% (inactive)
CC(=O)CC(C)(C)O,inactive,
CCOC(=O)/C=C\C(=O)OCC,inactive,
O=C(NC(Cc1cc(=O)[nH]c2ccccc12)C(=O)O)c1ccc(Cl)cc1 (stereo unspecified),,1.83% [at 53 µM] (inactive)
CC(=O)c1ccc(Cl)c(Cl)c1Cl,,0.136% (inactive)
CC1=C(C)S(=O)(=O)CCS1(=O)=O,inactive,
C=CC(=O)OCCOC1C2CCC1C1CC=CC12 (stereo unspecified),,0.411% [at 23.6 µM] (inactive)

Compound,Potency,"activity change, negative = inhibition"
CCCCCCCCCCCC[N+](C)(C)CC(=O)[O-],,-0.774% (inactive)
C#CC(C)(O)CC(C)C (stereo unspecified),,1.48% (inactive)
Cc1cccc(Nc2cc(Cl)nc(SCC(=O)O)n2)c1C,inactive,
CN(C)CCCNCCCN(C)C,,-0.258% (inactive)
CC(C)c1ccc(O)c(C(C)C)c1,,0.258% (inactive)
CC(=O)/C=C/C1=C(C)CCCC1(C)C,inactive,
O=C(Nc1ccc(C(=O)O)c(O)c1)c1ccccc1,,-13.7% [at 53 µM] (inactive)
O=C1c2cccc(O)c2C(=O)c2c(O)cc(CO)cc21,,3.94% (inactive)
COC(=O)OC,inactive,
Cc1cc(C)c(C)c(C)c1,,1.74% (inactive)
C=C(c1ccc(C(=O)O)cc1)c1cc2c(cc1C)C(C)(C)CCC2(C)C,inactive,
COc1cc(/C=C/c2ccccc2)oc(=O)c1,,1.09% (inactive)
Cc1ccc2c(n1)Oc1ccc(C(C)C(=O)OCC(=O)N(C)C)cc1C2 (stereo unspecified),15.5 µM (active),
CC(CN(CCN(CC(C)OCCO)CC(C)OCCO)CC(C)OCCO)OCCO (stereo unspecified),,-0.143% (inactive)
NC(CSCC(=O)O)C(=O)O (stereo unspecified),,0.113% [at 53 µM] (inactive)
Nc1cccc(O)c1,,0.556% (inactive)
C=CCCCCCCCCO,,-0.137% (inactive)
Nc1nccs1,,0.0135% (inactive)
NC(=O)c1cnccn1,inactive,
CCN(CCC#N)c1ccc(N=Nc2ccc([N+](=O)[O-])cc2)cc1,,-1.92% (inactive)

# From PubChem BioAssay (Tox21)
